Assay results taken from PubChem BioAssay (NCI).
The panel holds about 83,000 compounds, 20% with a hit somewhere; the sample as a whole holds those more often.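 Single-concentration screen, 48 h exposure, 96-well plates. Endpoint: percent growth. Below 10 = active.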 Active and inactive are the calls of the source.

Legend:
Test in all cases: NCI-60 one-dose screen, 48 h (100 = growth as untreated, 0 = no growth, -100 = all killed)
Settings in all cases: 10 µM unless noted
DU-145 prostate = test system: DU-145 prostate
K-562 leukemia = test system: K-562 leukemia
MALME-3M melanoma = test system: MALME-3M melanoma
MDA-MB-231 breast = test system: MDA-MB-231 breast
RXF 393 renal = test system: RXF 393 renal
SF-268 CNS = test system: SF-268 CNS
SF-295 CNS = test system: SF-295 CNS
SF-539 CNS = test system: SF-539 CNS
UACC-257 melanoma = test system: UACC-257 melanoma
M14 melanoma = test system: M14 melanoma

Measured: growth

CSc1nc2c(c(=O)[nH]1)C(c1ccc(C)cc1)C=C(C(=O)O)N2 (stereo not given)
inactive: DU-145 prostate 123% | K-562 leukemia 110% | MALME-3M melanoma 98.8% | MDA-MB-231 breast 136% | RXF 393 renal 112% | SF-268 CNS 115% | SF-295 CNS 89.5% | SF-539 CNS 106% | UACC-257 melanoma 110% | M14 melanoma 99.8%

O=[N+]([O-])c1cccc(-c2nc3sccn3c2-c2ccnc(NCCCNS(=O)(=O)c3ccc(C(F)(F)F)cc3)n2)c1
inactive: DU-145 prostate 47.3% | K-562 leukemia 20.6% | MALME-3M melanoma 30.5% | MDA-MB-231 breast 57.3% | RXF 393 renal 55.6% | SF-268 CNS 38.1% | SF-295 CNS 27.2% | SF-539 CNS 70.9% | UACC-257 melanoma 37.4% | M14 melanoma 27.7%

O=C(Nc1ccc2c(c1)OCCO2)C(=O)c1c[nH]c2ccccc12
active: DU-145 prostate 7.38% | SF-539 CNS -6.87%
inactive: K-562 leukemia 12.2% | MALME-3M melanoma 46.6% | MDA-MB-231 breast 28.9% | RXF 393 renal 24.3% | SF-268 CNS 46.1% | SF-295 CNS 23.8% | UACC-257 melanoma 70.7% | M14 melanoma 19.9%

Nc1cccc(Cl)c1N
inactive: DU-145 prostate 117% | K-562 leukemia 102% | MALME-3M melanoma 116% | MDA-MB-231 breast 99.3% | RXF 393 renal 121% | SF-268 CNS 104% | SF-295 CNS 118% | SF-539 CNS 90.4% | UACC-257 melanoma 113% | M14 melanoma 104%

NC(=O)CCCN1C/C(=C\c2ccccc2)C(=O)c2ccccc21
inactive: DU-145 prostate 102% | K-562 leukemia 97.1% | MALME-3M melanoma 105% | MDA-MB-231 breast 100% | RXF 393 renal 81.9% | SF-268 CNS 90.2% | SF-295 CNS 94.3% | SF-539 CNS 105% | UACC-257 melanoma 87.5% | M14 melanoma 103%

CCc1ccc(-c2ccc(=O)n(-c3ccc(S(N)(=O)=O)cc3)n2)cc1
active: RXF 393 renal -31.8%
inactive: DU-145 prostate 59.6% | K-562 leukemia 11% | MALME-3M melanoma 35.6% | MDA-MB-231 breast 66.8% | SF-268 CNS 42.1% | SF-295 CNS 18.4% | SF-539 CNS 43.6% | UACC-257 melanoma 22.3% | M14 melanoma 17.7%

CCCCCCCCCCCCNC(=O)[C@H]1CSC(c2cc(Br)cs2)N1 (stereo not given in full)
active: DU-145 prostate -48.2% | K-562 leukemia -47.2% | MDA-MB-231 breast -77.9% | RXF 393 renal -60% | SF-268 CNS -72.4% | SF-539 CNS -66.3% | UACC-257 melanoma -22.3% | M14 melanoma -83.5%
inactive: MALME-3M melanoma 13.1% | SF-295 CNS 36%

COc1cccc(-c2cc3c(O)cc(C#N)cc3[nH]2)c1
inactive: DU-145 prostate 101% | K-562 leukemia 82.5% | MALME-3M melanoma 100% | MDA-MB-231 breast 73% | RXF 393 renal 112% | SF-268 CNS 98.9% | SF-295 CNS 90.6% | SF-539 CNS 85.5% | UACC-257 melanoma 86.9% | M14 melanoma 86.6%
